From the supplement of paper PMC10338343
± gives the standard deviation. Over roughly 8,200 sequences, “pre-steady-state target cleavage rate” has its median near 0.024; the highest 2% begin near 1.3. The full list was thinned out, with the highest values kept by preference.

Tested on: MIWI (PIWIL1) piRISC loaded with L1MC piRNA (30 nt)
Experiment: pre-steady-state target cleavage rate (min^-1); MIWI and MILI are mouse PIWI proteins and EfPiwi is from a freshwater sponge; tags in brackets are library labels; higher = faster piRNA-guided slicing of the target
Details: guide: L1MC piRNA 5'p-UAACUAAAUACUAUGCAAGCUGUAGGUCCU
Method in brief: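 In Cleave-'n-Seq, a transcribed, DNA-blocked target RNA library (0.1 nM) was combined with 1 nM active affinity-purified piRISC bearing one synthetic guide, with or without 500 nM GTSF1 partner protein. Reactions ran in HEPES–potassium acetate buffer at 33 °C for 0–8 or 0–960 min. Uncleaved targets were sequenced and normalised to depth and to weakly complementary targets, three trials were pooled, and k3 was capped at 0.0001 min^-1. The pre-steady-state cleavage rate was obtained by fitting a burst-and-steady-state model.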

[1] = auxiliary factor: 500 nM mouse GTSF1
[2] = auxiliary factor: none (no GTSF1)

Sequence	pre-steady-state target cleavage rate [1]	pre-steady-state target cleavage rate [2]
UCCUGGAUGAGCUUGCAUAGUAAUUAGAAA	0.0194 ± 0.0086	
UCCUCCUACAGGUUGCAAAGUAUUUAGUUA	1.29 ± 0.06	0.0159 ± 0.0033
UCCACCUCAGCUUGCAUAGUAUUUAGUUA	0.878 ± 0.07	0.0436 ± 0.0088
AGGACCUACGCUUGCAUAGUAUUUAGUUA	1.27 ± 0.066	0.0719 ± 0.013
UCCACCUACAGCUUGCAUAGUAAAAAGAAA	0.102 ± 0.028	
UCCUGCUACAGCUCUGCAUAGUAUUUAGUUA	0.851 ± 0.058	0.0138 ± 0.003
UCCUGCUACAGCUUGCUUAGUAUUUAGUUA	0.987 ± 0.056	0.0337 ± 0.008
AGGACCUACACCUUGCUUAGUAUUUAGUUA	1.17 ± 0.057	0.046 ± 0.0082
UGGACCAACAGCUUGCAUACUAUUUAGUUA	0.419 ± 0.017	0.0377 ± 0.0075
UGGACGAUCAGCUUGCAUAGUAUUUAGAAA	0.499 ± 0.048	0.0141 ± 0.0042
UGGACCUACAGCUUGCAUAGUUAUUACAAA	0.0207 ± 0.0062	
UCCUGGAUGAGCUUGCAUAGUUUUAAGUUA	0.0288 ± 0.0084	0.00673 ± 0.0032
UCCUCCAACAGCUUGCAUAGUAUUUAGUAA	0.675 ± 0.03	0.0256 ± 0.0063
UCCUCUCUACAGCUUGCAUAGUAUUUAGUUA	0.797 ± 0.038	0.0529 ± 0.0081
UCCACCUACAGCUUGCAUAUUAUUUAGUUA	1.01 ± 0.075	0.0312 ± 0.007
UGGACGUACAGCUUGCAAAGUAUUUAGUUA	1.3 ± 0.045	0.0558 ± 0.0096
UCCUGCUACAGCAUGCAUAGUAUUUAGUUA	1.21 ± 0.086	0.0207 ± 0.0053
UGGUGCUACAGCUUGCAUAGUAUUUAGUUA	0.988 ± 0.079	0.0764 ± 0.017
UCCACGAUCAGCUUGCAUAGUAUUUAGAAA	0.444 ± 0.044	0.00814 ± 0.0028
UCGACCUACAGCUUGGUUAGUAUUUUCAAA	0.0241 ± 0.0089	

Sequence	pre-steady-state target cleavage rate [1]	pre-steady-state target cleavage rate [2]
AGGACCUACACGAUGCAUAGUAUUUACAAA	0.19 ± 0.025	
UCCACCUACAGCUUGAAUAGUAUUUAGUUA	1.01 ± 0.035	0.0277 ± 0.0053
UCGACCAACAGCUUGCAUUGUAUUUAGUUA	0.973 ± 0.028	0.0383 ± 0.008
AGGGCCUACAGCUUGCAUAGUAUUUAGUUA	1.39 ± 0.061	0.106 ± 0.023
UCGACCUACAGCAUGCAUAGUAUUUAGUAA	0.99 ± 0.072	0.0189 ± 0.0064
UGGACCUACGCUUGCAUAGUAUUUAGUUA	1.4 ± 0.081	0.046 ± 0.008
UCGACCUACAGCUUGCAAUCUAUUUAGAAA	0.129 ± 0.033	
UCCUGCUACAGCUUGCAAACUAUUUAGUUA	0.363 ± 0.027	0.00719 ± 0.0031
UCCUGGAUCAGCUAUGCAUAGUAUUUAGUUA	1.04 ± 0.073	0.0161 ± 0.0043
UCGACCUUCAGCUUGCAAAGUAUUUAGUUA	1.33 ± 0.045	0.0401 ± 0.0087
UCCACCACAGCUUGCAUAGUAUUUAGUUA	0.992 ± 0.035	0.0505 ± 0.0088
UCGACCUACAGCUUGCUAUAGUAUUUAGUUA	0.0661 ± 0.018	
UCCACCUAGUCCUUGCAUAGUAUUUAGUAA	0.142 ± 0.021	0.00921 ± 0.0015
UCGACCUACAGCUUCGCAUAGUAUUUAGUUA	1.33 ± 0.07	0.0168 ± 0.004
UGGACCUAGCAGCUUGCAUAGUAUUUAGUUA	1.59 ± 0.13	0.0734 ± 0.014
AGGACCUACAGCUUGCUUAGAAUUUAGUUA	0.377 ± 0.04	0.00929 ± 0.0032
AGGUCCUUCAGCUUGCAUAGUAUUUAGUUA	1.42 ± 0.05	0.0947 ± 0.018
UCCUCCUACAGCUUGCAUAGUAUCUUAGUUA	0.96 ± 0.045	0.016 ± 0.0044
UCCUGCAACAGCUUGCAUAGUAUAUAGUUA	0.844 ± 0.063	0.0237 ± 0.0057
UCCUCCUACAGCUUGCGAUAGUAUUUAGUUA	0.0601 ± 0.018	
